# Assay outcomes from PubChem.
# The list is not random: actives were taken first. Their share in the collection is about 10%.
# Luc counter: Kinase-Glo luciferase inhibition (counter-screen). Kinase-Glo luciferase, ATP luminescence, 8 min. Potency, µM (series often up to 38.3 µM), without a hit: at the highest dose activity change, negative = inhibition, most hits filed as inhibitors. hit rate 0.28% among 200,000. AID 1379; active means well fitted inhibition curve with a large enough effect; inconclusive means small, poorly fitted or top-dose-only effect; further: potency means the concentration at half of the fitted maximal effect; nearly all actives have a fitted effect of over 60% in size
#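 Recombinant Kinase-Glo luciferase, 10 uM ATP (linear range), luciferin; imidazole pH 7.2 / KCl / MgCl2 / Tween / BSA buffer; 8 min RT; luminescence.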
# ALDH1A1 inh: blocks purified human ALDH1A1 activity; hit rate 7.3% among 220,000; Potency, µM (series often up to 75.3 µM), without a hit: at the top dose activity, negative = inhibition, usual class: inhibitors; P00352; Purified ALDH1A1, NADH fluorescence, propionaldehyde substrate;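 further: potency means the concentration at half of the fitted maximal effect; plate controls were no enzyme wells and a reference inhibitor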
# Target sequence (P00352 whole entry, looked up): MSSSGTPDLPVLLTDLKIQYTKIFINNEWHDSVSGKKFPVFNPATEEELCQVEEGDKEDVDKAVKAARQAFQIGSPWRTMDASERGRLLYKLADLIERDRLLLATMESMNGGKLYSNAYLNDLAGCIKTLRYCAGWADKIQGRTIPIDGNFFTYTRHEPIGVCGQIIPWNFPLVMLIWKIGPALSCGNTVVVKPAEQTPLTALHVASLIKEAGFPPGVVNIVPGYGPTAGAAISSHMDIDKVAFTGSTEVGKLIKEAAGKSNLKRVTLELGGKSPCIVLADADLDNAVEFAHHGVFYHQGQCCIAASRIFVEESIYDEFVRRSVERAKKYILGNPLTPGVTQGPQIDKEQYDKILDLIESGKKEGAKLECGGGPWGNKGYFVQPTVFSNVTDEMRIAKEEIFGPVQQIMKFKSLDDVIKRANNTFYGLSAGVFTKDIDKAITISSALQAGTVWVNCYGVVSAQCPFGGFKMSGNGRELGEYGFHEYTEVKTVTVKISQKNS
# IMPase cell inh: membrane-permeable compound that blocks inositol monophosphatase. CHO-M1 cells, IP1 accumulation, HTRF TR-FRET ratio. inhibition (IP1 accumulation), % at 46.1 µM. 120,000 tested, under 10 active; active means well fitted curve in the direction sought with a large enough effect in the signal ratio, not every such curve was filed as active; inconclusive means small, poorly fitted or top-dose-only effect, or a change in a side signal; inactive means no such curve, though single readings can be large or run the other way; the % refers to the signal ratio;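 further: cells stimulated with carbachol in lithium chloride buffer; plate controls were DMSO basal wells for no effect and reference inhibitor wells for full effect; higher means more IMPase inhibition seen as more IP1 and lower FRET ratio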
#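 CHO-M1 cells (CHO stably expressing M1 receptor), compound up to 46 uM final, stimulated with carbachol (50 uM as added) in buffer with 50mM LiCl, pH 7.4, 30 min at 37C. Cytosolic IP1 read by TR-FRET; AC50 from Hill fits.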
# HPGD block: HPGD (human) dehydrogenase inhibition; P15428; purified HPGD, NADH fluorescence kinetic, PGE2 substrate; Potency, µM, without a hit: at the highest dose activity change, negative = inhibition, actives largely listed as inhibitors; hit rate 4.3% among 150,000; further: potency means the concentration at half of the fitted maximal effect
# Target sequence (P15428 whole entry, looked up): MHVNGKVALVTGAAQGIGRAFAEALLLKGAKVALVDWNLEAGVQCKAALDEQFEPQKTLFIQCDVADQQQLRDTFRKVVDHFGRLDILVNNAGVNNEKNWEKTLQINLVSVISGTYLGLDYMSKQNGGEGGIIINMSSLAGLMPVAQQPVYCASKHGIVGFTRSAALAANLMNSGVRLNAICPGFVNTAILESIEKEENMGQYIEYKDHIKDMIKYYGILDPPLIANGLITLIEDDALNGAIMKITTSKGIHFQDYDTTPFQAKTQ
#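 20 nM HPGD preincubated 15 min at room temperature with compound in 50 mM Tris-HCl pH 8, 0.01% Tween 20. Started with 1 mM NAD+ and 30 uM prostaglandin E2; NADH fluorescence (360/450 nm) read 5 times over 30-s intervals, last minus first.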
# Lamin A splicing: changes lamin A minigene splicing in HeLa cells; Potency, µM (titrated, usually from 46.1 µM), for the others: at the top dose ratio change, negative = inhibition, actives largely listed as inhibitors; AID 1487; HeLa LMNA splicing GFP/RFP minigene ratio, 48 h; hit rate 0.01% among 200,000; active means well fitted inhibition curve with a large enough effect in the signal ratio, with a control signal flat, not every such curve was filed as active; inconclusive means small, poorly fitted or top-dose-only effect, or effect the other way, or a change in a side signal; the % refers to the signal ratio; further: potency means the concentration at half of the fitted maximal effect
#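 S3 HeLa cells stably expressing lamin A-EGFP splicing minigene plus DsRed2, 600 cells/well, 48 h compound exposure at 37C. Laser-scanning cytometry; analysed as GFP (500-530 nm)/RFP (575-640 nm) total intensity ratio; 0.5% DMSO vehicle.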
# PNC assembly inh: perinucleolar compartment assembly inhibition. activity change (PNC), negative = inhibition, % at 10 µM. hit rate 3.1% among 140,000. AID 2417. PC3M PTB-GFP, PNC prevalence imaging, 16 h; stronger effect = lower value;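 active means readout at or below -70, meaning at least 70% loss of cells showing the perinucleolar compartment, a nuclear body marking cancer cells; inconclusive means readout between -30 and a set limit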;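 further: plate controls were DMSO wells for no effect and camptothecin positive control wells for full effect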
#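 Read-out is percentage of cells bearing a perinucleolar compartment, from automated 20x imaging of fixed, Hoechst-stained PC3M PTB-GFP cells. Cells were seeded 4 h, then exposed 16 h to compound (23 nl of library stock) in duplicate plates.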
# An asterisk follows results filed as active; ? = inconclusive; . = no result given; [ ] = remark or other dose. Unless noted, the call rests on the fitted dose curve; in most records, active means well fitted inhibition curve with a large enough effect (not every such curve was filed as active); inconclusive means small, poorly fitted or top-dose-only effect, or another doubt; inactive means no such curve, though single readings can be large or run the other way. Unless noted, on the % scale 0 is the no-effect control and ±100 the full control effect.
SMILES,Luc counter,ALDH1A1 inh,IMPase cell inh,HPGD block,Lamin A splicing,PNC assembly inh
Cc1ccc(-c2noc(CN3CCOCC3)n2)cc1,-0.7%,-1.2%,6.5,-7.0%,2.7%,6.7
Cc1cccc(NC(=O)c2sc3nc4c(c(-c5cccs5)c3c2N)CN(C)CC4)c1,5.0%,14.1µM*,20.5,-16.7%,13.7%,-19.8
CCc1ccccc1NS(=O)(=O)c1ccc2c(c1)OCC(C(=O)N1CCCC1)O2 (centres undefined),.,.,.,.,-14.9%[46 µM],.
CNc1ccc(/C=C/C(=O)c2ccc(C)cc2)cc1[N+](=O)[O-],1.7%,17.3%,-5.8,-16.8%,?,?
COc1ccc(NC(C)c2cc(Cl)ccc2O)cc1 (centres undefined),0.0%,22.4µM*,8.0,?,15.3%,18.2
COc1ccc(-n2cc(C(=O)NCCc3cc(OC)ccc3OC)c3ccccc3c2=O)cc1,.,.,.,.,-16.0%[46 µM],.
CC(C)CNC(=O)c1cccc(NC(=O)c2ccc(Cl)c([N+](=O)[O-])c2)c1,0.1%,2.2%,.,-21.9%,?,-88.7*
CCOC(=O)c1c(S(=O)(=O)N2CCCC(C(=O)Nc3ccc(OCC)cc3)C2)c(C)n(C)c1C (centres undefined),.,.,.,.,5.7%[46 µM],.
S=c1[nH]nc(-c2cccs2)n1Cc1ccccc1,-1.8%,?,.,.,?,.
Nc1nc(CSC(=S)N2CCCCC2)nc(Nc2ccccc2)n1,4.3%,25.1µM*,.,.,.,.
CCCCCCCCCCCCCCCCCC(=O)OC(CC(=O)O)C[N+](C)(C)C (centres undefined),-0.5%,-15.0%,.,-5.9%,?,.
C=C1C(=O)O[C@@H]2[C@H]3O[C@]3(C)CC/C=C(\C)CC[C@@H]12,.,12.6µM*,.,.,.,.
CCCNC(=O)CN1C(=O)c2cccnc2Sc2ccccc21,.,.,.,.,-20.8%[46 µM],.
Cn1cccc1-c1cc2n(n1)CCC(=O)N2CCCC(=O)NCc1ccc(F)cc1,.,.,.,.,2.2%[46 µM],.
Cc1nc(NCc2ccccc2)c2nc(-c3ccccc3)n(CCCN(C)C)c2n1,-2.9%,?,.,?,.,.
Cn1c(=O)c2c(nc(NCCNc3nc4c(c(=O)n(C)c(=O)n4C)n3C)n2C)n(C)c1=O,-5.5%[7.66 µM],12.8%[13.5 µM],.,-2.2%,.,.
N#CC(=C(/N)Sc1ccccc1N)/C(C#N)=C(/N)Sc1ccccc1N,1.0%,.,2.6,28.2µM*,.,.
CC1CCCN(C(=O)CN2CCN(C(=O)c3ccco3)CC2)C1 (centres undefined),-4.0%,22.4µM*,-2.5,-9.1%,4.3%,?
COc1ccc(Cl)cc1NC(=O)C(OC)c1ccccc1 (centres undefined),3.3%,1.58µM*,.,.,.,.
Cc1ccc(S(=O)(=O)NCCCNc2ccc([N+](=O)[O-])cc2)cc1,4.2%,14.1µM*,.,.,1.7%[46 µM],.
CCOc1cc(/C=C2/C(=O)N(c3ccccc3)N=C2C)ccc1OC(=O)c1cccs1,-3.4%,?,2.9,20µM*,2.1%,75.0
CCn1c(Cc2ccccc2)nnc1SCC(=O)Nc1ccccc1N1CCOCC1,-3.0%,8.91µM*,10.2,1.0%,?,-23.4
COc1ccc(Oc2ccc(/C=C/C(=O)c3ccc(O)cc3)cc2[N+](=O)[O-])cc1,2.4%,?,.,-22.7%,?,-113.4*
Cc1cccc(NCc2ccc(O)c3ncccc23)c1C,-0.5%,10µM*,.,.,?,.
O=C(CSC1=NCCS1)Nc1ccc(S(=O)(=O)NC2CCCCC2)cc1,-2.1%,?,5.8,15.8µM*,-7.0%,-1.2
SMILES,Luc counter,ALDH1A1 inh,IMPase cell inh,HPGD block,Lamin A splicing,PNC assembly inh
CCOc1ccccc1NC=C1C(=O)OC2(CCCCC2)OC1=O,1.3%,0.708µM*,13.1,-4.4%,-6.6%,53.6
CC1CCCC(=C\c2ccccc2)/C1=N/O (centres undefined),-5.9%,-7.9%,.,3.16µM*,-0.8%,2.0
Cc1ccc(-c2nc3cnccn3c2Nc2ccc3c(c2)OCO3)o1,1.7%,14.1µM*,9.7,-28.6%,-9.3%,?
O=C(O[C@@H]1Cc2c(O)cc(O)cc2O[C@@H]1c1cc(O)c(O)c(O)c1)c1cc(O)c(O)c(O)c1,.,.,.,.,12.4%[46 µM],.
CCOC(=O)c1ccc(N2C(=O)C3C(C2=O)C(C(=O)c2ccc(Cl)cc2)N2CCCC32)cc1 (centres undefined),0.2%,12.6µM*,0.3,2.24µM*,-11.9%,44.4
C=CCn1c(-c2csc3ccccc23)n[nH]c1=S,-1.6%,-13.3%,5.2,-16.6%,-5.9%,9.5
Cc1c(NC(=O)c2ccc(Br)o2)cccc1-c1nc2ccccc2o1,.,.,-2.0,.,.,.
Nc1nc(=S)[nH]c2c1C1(CCCCC1)Cc1ccccc1-2,-3.0%,4.1%,.,-9.9%,?,18.0
CC(C)[C@@H](CC(=O)N[C@@H]1CCCC[C@H]1C(=O)N[C@H](CC(=O)N[C@@H](CCC(=O)O)CC(=O)O)Cc1c[nH]c2ccccc12)NC(=O)C[C@H](CO)NC(=O)[C@@H]1CCCC[C@H]1N,-2.9%,-14.0%,.,-13.5%,.,.
O=C(CSc1ccc2nnc(-c3ccc(F)cc3)n2n1)N1CCCc2ccccc21,-1.2%,14.1µM*,-8.4,-3.0%,?,?
Cc1ccccc1S(=O)(=O)Cc1ccc(C(=O)NC(C)c2ccc3c(c2)OCCO3)o1 (centres undefined),0.3%,14.1µM*,10.0,-19.9%,-6.8%,0.9
COC(=O)C1=C(C)N(Cc2ccccc2)C2=C(C(C)=O)C(c3ccccc3)[C@@](O)(C(=O)OC)C(=O)N2C1c1ccccc1 (some centres undefined),.,-5.6%[13.5 µM],.,.,.,.
O=c1c(Cl)c(Cl)cnn1-c1ccccc1,-0.4%,12.6µM*,-22.0,-11.5%,-27.5%,10.1
Cc1c(C(=S)NC(=O)C2CC2)c(=O)n(-c2ccccc2)n1C,-0.9%,17.8µM*,.,.,10.6%[46 µM],.
COC(=O)C(C)Sc1nc2c(c(=O)n(C)c(=O)n2C)n1CCC(C)C (centres undefined),-0.3%,?,.,-14.2%,-1.6%,-6.9
COc1cccc(OC)c1C(=O)NC(=S)Nc1ccc2c(c1)C(=O)N(C)C2=O,-1.9%,-15.5%,.,?,-20.5%,-6.6
O=C(Oc1cc(-c2ccccc2)no1)c1cccc(C(F)(F)F)c1,-0.6%,7.94µM*,2.7,-16.8%,0.0%,42.2
